From PubChem BioAssay (NCATS) come the findings set out here.

Unmarked numbers belong to inactive results. Calls follow the shape of the dose curve; as a rule, active = well fitted activation curve with a large enough effect; inconclusive = small, poorly fitted or top-dose-only effect; inactive = flat fitted curve, though single readings scatter.

This assay can be described thus: Confirmation and Secondary Assay for Modulators of Hemoglobin Beta Chain Splicing at IVS2 705 locus (AID 930). Also: % of control where 0% means no effect. The conditions noted are these: HeLa EGFP-705 splicing reporter, GFP fluorescence, 48 h; series mostly up to 46.1 µM; activation: at the top concentration. From the text:
NIH Chemical Genomics Center [NCGC] NIH Molecular Libraries Screening Centers Network [MLSCN] MLSCN Grant: 1 X01 MH080684-01 PI Name: Dr. Ryszard Kole NCGC Assay Overview: Modulation of Alternative Splicing as Therapy Abnormal splicing is associated with a number of diseases, including cancer and genetic diseases such as cystic fibrosis, muscular dystrophy and beta-thalassemia. Alteration of disease associated splicing patterns provides a promising target for treatment. […] Mutations in the second intron of the b-globin gene at positions 654 or 705 are clinically relevant and cause mis-splicing which results in an out of frame gene product. […] EGFP-705 HeLa Cells as screen system. HeLa cell lines were stably transfected with a construct in which the EGFP (enhanced green fluorescent protein) cDNA was interrupted by the second intron of the beta-globin gene (IVS2-705). The ISV2 intron contains mutations which cause mis-splicing of EGFP and premature termination of EGFP which results in a nonfluorescent protein product. […] Expression of the transgene was driven by the CMV promoter. We concluded that a low molecular weight compound, which restored correct splicing of intron 2 would also generate functional EGFP protein, resulting in a fluorescent signal. Thus, the HeLa cells that express the EGFP-705 construct can be used for validation of splice site specificity of compounds identified in primary screening of the ISV2 654 construct.
NCGC Assay Protocol Summary: Confirmatory Screening. Freshly thawed HeLa EGFP-705 cells were seeded in 5 ul of optimem media (Invitrogen) containing 2 % fetal calf serum (Hyclone) and 1x penicillin/streptomycin (Invitrogen) at a concentration of 500 cells per well in 1536-well plates. Cells were incubated overnight at 37C in 5% CO2. The next day, cells were treated with DMSO, 500 nM antisense ISV2 654 PNA control oligo, or library compound and allowed to grow at 37C in 5% CO2 for 2 days. The PNA oligo blocked the mutation site in the intron and allowed proper (wild type) splicing to occur, resulting in full length EGFP expression and also allowed for optimization of the assay parameters. Plates were read in the Acumen Explorer (TTP Labtech) using 488 nm laser excitation and 500-520 nm emission PMT filter in a 1 x 8 uM capture mode. Fluorescnet objects ranging in size from 5 to 250 uM were measured and the total peak GFP intensity for each well was used for data analysis. Keywords: Thalassemia, beta-thalassemia, beta-globin, EGFP, ISV2 654, ISV2 705, SSO, PNA, antisense, splicing, MLSMR, MLSCN, NIH Roadmap, qHTS, NCGC
With `C=CCC1(C(C)CCC)C(=O)N=C(S)NC1=O` (stereo unspecified), the “activation” value is 0.245% [at 38.3 µM].
The same measure for `CC(N)Cc1ccc(O)cc1` (stereo unspecified): 1.49%; for `[Cl-].[Cl-].[Hg+2]`: -2.22%.
For the molecule `CCCC(C)C1(CC)C(=O)NC(=O)NC1=O` (stereo unspecified), the “activation” value was -0.848%.
For the molecule `NC(Cc1ccc(N(CCCl)CCCl)cc1)C(=O)O` (stereo unspecified), the “activation” value was 0.397%.
The same measure for `CN1C2CCC1CC(OC(c1ccccc1)c1ccccc1N)C2` (stereo unspecified): 0.908% [at 38.3 µM].
The same measure for `Clc1ccc(Cl)cc1`: 1.01% [at 38.3 µM]; for `OC1CCCCC1N1CCC(c2ccccc2)CC1` (stereo unspecified): 2.07%.
`[N-]=[N+]=CC(=O)OCC(N)C(=O)O` (stereo unspecified): the “activation” value is 0.396%.
The same measure for `ClC1C(Cl)C(Cl)C(Cl)C(Cl)C1Cl` (stereo unspecified): 0.0028%; for `C[CH2][Hg][S]c1ccccc1C(=O)O`: -1.03%.
In the case of `COc1ccc(OC)c(C(O)C(C)N)c1` (stereo unspecified), the “activation” value was -0.0174%.
The same measure for `COc1ccc2[nH]cc(CCN)c2c1`: -0.0152% [at 38.3 µM]; for `COc1ccc2c(c1OC)C(=O)OC2C1c2cc3c(cc2CCN1C)OCO3` (stereo unspecified): 2.16%.
For `O=C1CCO1`, the “activation” value is -1.1%.
`O=[N+]([O-])c1cc(O)c(O)c([N+](=O)[O-])c1`: the “activation” value was 0.452% [at 38.3 µM].
